Assay outcomes as filed in PubChem BioAssay.
A selection: hits, their analogues and other compounds. The true share with any hit is near 3.8%.
Mot1-301 SUMO = inhibitors of SUMOylation pathway: yeast Mot1-301 growth rescue; growth rescue, % at 18.8 µM; S. cerevisiae Mot1-301 growth rescue, ATP luminescence, 38.5C; percent above DMSO median, 100 means doubled; 1% of 320,000 active;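 active = every valid replicate shows activation above 250% relative to neutral control wells; inactive = the rest, any valid replicate at or below 250%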
Yeast superoxide = yeast age-related superoxide inhibition as caloric restriction mimetic; S. cerevisiae aged cells, superoxide DHE fluorescence; active compounds read low; superoxide response (% of plate mean), % at 10 µM; 0.18% of 330,000 active;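 active = superoxide response under a set limit, about three screen SD below normal, cut at about 65% in these data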;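 also: yeast aged for seven days with compound at 30 °C before DHE staining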
Cardio protect = myocardial damage modulation in H9c2 cells; H9c2 cardiomyocytes, H2O2 injury protection, ATPLite, 2 h; protection from H2O2 cell death, % at 20 µM; 0.63% of 360,000 active; AID 588492;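 active = compounds giving at least 50% protection of heart cells from peroxide-induced death in the single-dose screen, raw or plate-pattern-corrected value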
FAS-TE inh = blocks the thioesterase domain of human fatty acid synthase; recombinant FAS-TE, OMFH fluorogenic substrate, fluorescence endpoint; inhibition, % at 15 µM; AID 602261; P49327; 0.67% of 360,000 active;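 active = compounds whose normalised, plate-corrected inhibition of enzyme fluorescence in the single-dose primary screen is 50% or more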
MPTP inh = inhibitors of mitochondrial permeability transition pore. isolated mouse mitochondria, Ca2+ swelling absorbance, 30 min. inhibition, % at 10 µM. 1.4% of 360,000 active. AID 602449;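 active = inhibition of 50% or more, scaled per plate between neutral and stimulator controls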
aDG glyco act = alpha-DG glycosylation activation | Pro5-aDG cells, alpha-DG glycosylation AlphaScreen (IIH6); 0% Pro5, 100% B10-LARGE cell signal | 0.22% of 360,000 active | AID 624168 | activation, % at 10 µM;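 active = activation of at least 8% versus controls, or a plate z-score of at least 8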;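 also: Pro5 are CHO cells carrying HIG-tagged alpha-DG that lacks glycosylation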
CR mimetic CP = confirmation of caloric restriction mimetics inhibiting yeast age-related superoxide | 1% of 850 active | superoxide response (% of plate), % at 10 µM | AID 434994 | S. cerevisiae aging, superoxide DHE fluorescence; active compounds read low | shares compounds with Yeast superoxide;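 active = superoxide signal below 65% of the plate average of sample wells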;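 also: cells aged with compound for 7 days at 30 degrees C before staining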
DHE fluor count = counter-screen for compounds affecting DHE oxidation and fluorescence in yeast; S. cerevisiae BY4741, flow cytometry; active compounds read low; shares compounds with Yeast superoxide; 850 tested, under 10 active; fluorescence response, % at 10 µM;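 active = fluorescence response below 15%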;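 also: lower means stronger quenching of DHE signal or ROS scavenging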
Large screens that a line does not name were inactive (follow-up assays come after a bar, where shown).

CCOc1ccccc1NCc1nnc(-c2ccccc2)o1	none
COc1ccc2nc(Nc3nc(C)c(CCC(C)C)c(=O)[nH]3)nc(C)c2c1	Yeast superoxide 65 | CR mimetic CP inactive | DHE fluor count inactive
Cc1nnsc1C(=O)NNC(=O)c1ccc(C(F)(F)F)cc1	Yeast superoxide 63 | CR mimetic CP inactive | DHE fluor count inactive
COc1ccc(Br)c(C=O)c1OS(=O)(=O)c1ccc(C)cc1	none (no result: Mot1-301 SUMO, Yeast superoxide)
O=C(OCc1ccccc1Cl)c1cc([N+](=O)[O-])ccc1N1CCOCC1	none
Cc1nn(-c2ccccc2)c(N2CCCC2)c1/C=N/Nc1ccc(S(N)(=O)=O)cc1[N+](=O)[O-]	Yeast superoxide 60 | CR mimetic CP inactive | DHE fluor count inactive
Cc1nc2ccc(NC(=O)c3nn(CC(C)C)c(=O)c4ccccc34)cc2s1	Yeast superoxide 57 | CR mimetic CP inactive | DHE fluor count inactive
CN1CC(=O)Nc2ccc(Br)cc2C1=O	Yeast superoxide 65 | CR mimetic CP inactive | DHE fluor count inactive
O=C(NC1CCCCCC1)c1ccc(-n2cnnc2)cc1	none
CCCOc1ccc2cc(-c3ccccn3)c(=O)oc2c1	Yeast superoxide 60 | CR mimetic CP inactive | DHE fluor count inactive
CC(=O)C1=C(O)C(=O)N(CCc2ccccc2)C1c1ccccc1[N+](=O)[O-] (configuration not stated)	Yeast superoxide 59 | CR mimetic CP inactive | DHE fluor count inactive
O=C(COC(=O)Cc1ccsc1)Nc1ccc(Cl)cc1F	none
Cc1ccc(C(C)C)c(OCC(=O)NS(=O)(=O)c2ccc(Cl)cc2)c1	none
CCOc1ccc(NC(=O)CN2CCN(CC(=O)Nc3ccccc3OC)CC2)cc1	none
CCc1ccc(CCC(=O)N2CCN(S(=O)(=O)c3sc(C(=O)O)c(C)c3C(=O)O)CC2)cc1	none (no result: Mot1-301 SUMO, Yeast superoxide)
COc1ccc(C2(c3ccc(OC(C)=O)cc3OC(C)=O)CC(c3ccccc3)NC(=S)N2)cc1 (configuration not stated)	Yeast superoxide 61 | CR mimetic CP inactive | DHE fluor count inactive
COc1ccc(-n2c(=O)c3ccccc3n(Cc3cccc(C)c3)c2=O)cc1OC	none (no result: Mot1-301 SUMO)
CC(C)(c1cc(Br)c(O)c(Br)c1)c1cc(Br)c(O)c(Br)c1	Yeast superoxide 43 | CR mimetic CP inactive | DHE fluor count inactive
CC(C)(C)c1ccccc1NC(=O)c1ccc(-n2cncn2)c([N+](=O)[O-])c1	none
COc1ccc(NC(=O)c2cc3ccccc3cc2OC)cc1	none
CN1C(=O)CCC(CCC(=O)O)(c2ccccc2O)C1=O (configuration not stated)	Yeast superoxide 63 | CR mimetic CP inactive | DHE fluor count inactive
O=C1C(Sc2ccccc2)=C[C@@]2(O)CC[C@@H](O)[C@]1(Sc1ccccc1)[C@H]2O	none (no result: Mot1-301 SUMO, Yeast superoxide, Cardio protect)
CC(C(=O)Nc1ccc2c(c1)OCO2)n1cnc2c1c(=O)n(C)c(=O)n2C (configuration not stated)	none
O=C(CNCC(=O)Nc1ccc(F)c(F)c1F)Nc1ccc(F)c(F)c1F	Yeast superoxide 65 | CR mimetic CP inactive | DHE fluor count inactive
CC(C)CN(CC(C)C)C(=O)COn1nnc2ccc(S(=O)(=O)N3CCOCC3)cc21	none
Cc1ccc2nc3sc(C(=O)NCc4ccco4)c(N)c3cc2c1	none
CCCn1c2ccc(/C(C)=N\O)cc2c2cc(/C(C)=N/O)ccc21	none | CR mimetic CP inactive | DHE fluor count inactive
Cc1ccsc1C(=O)N1CCC1(C)C(=O)NS(=O)(=O)c1ccccc1C(F)(F)F (configuration not stated)	none (no result: Mot1-301 SUMO, Yeast superoxide)
Cc1ccc2c(c1)CCCN2CC(=O)N(C)c1c(N)n(Cc2ccccc2)c(=O)[nH]c1=O	none
CCC(CC)C(C(=O)NCc1ccccc1)N1CCN(CCN2CCOCC2)CC1 (configuration not stated)	none (no result: Mot1-301 SUMO, Yeast superoxide, Cardio protect, FAS-TE inh)
COCc1nnc(NC(=O)c2ccc(S(=O)(=O)N3CCCc4ccccc43)cc2)o1	none | CR mimetic CP inactive | DHE fluor count inactive
Cc1nc(-c2ccc(NC(=O)Cc3ccccc3)cc2)cs1	Yeast superoxide 64 | CR mimetic CP inactive | DHE fluor count inactive
COc1ccc(CNC(=O)C2CCN(S(=O)(=O)N3CCC4(CC3)OCCO4)CC2)c(OC)c1	Yeast superoxide 63 | CR mimetic CP inactive | DHE fluor count inactive
Cc1ccccc1NC(=O)c1nc(S(C)(=O)=O)ncc1Cl	none | CR mimetic CP inactive | DHE fluor count inactive
CC(=O)Nc1ccc(/C(C)=N/Nc2nc(N3CCOCC3)nc(N3CCOCC3)n2)cc1	none
CCN(CC)c1ccc2nc3ccccc3[n+](CC)c2c1	Yeast superoxide 65 | CR mimetic CP inactive | DHE fluor count inactive
CCC(C)(C)c1ccc(OCCCC[n+]2ccccc2)c(C(C)(C)CC)c1	Mot1-301 SUMO 290 | CR mimetic CP inactive | DHE fluor count inactive
Cc1ccccc1-c1cnc(C(O)c2ccc(F)c(F)c2)[nH]1 (configuration not stated)	none (no result: Mot1-301 SUMO, Yeast superoxide)
COc1ccc2nc3ccccc3nc2c1N	Yeast superoxide 49 | CR mimetic CP 57 | DHE fluor count inactive
O=C(C1CCCO1)N1CCN(c2c3c(nc4cc(-c5ccc(F)cc5)nn24)CCC3)CC1 (configuration not stated)	Yeast superoxide 63 | CR mimetic CP inactive | DHE fluor count inactive
CC(C)(C)OC(=O)NCc1ccc(NC(=O)c2nc[nH]c2C(=O)NCCCNC(=O)c2[nH]cnc2C(=O)Nc2ccc(CNC(=O)OC(C)(C)C)cc2)cc1	Cardio protect 52
CCC(=O)C(C#N)(c1ccc(OC)c(OC)c1)C(C)C (configuration not stated)	none
CSc1ncc(Cl)c(C(=O)Nc2cccc(Cl)c2)n1	none | CR mimetic CP inactive | DHE fluor count inactive
CCn1c2ccccc2c2cc([N+](=O)[O-])ccc21	none | CR mimetic CP inactive | DHE fluor count inactive
CC(C)CC1C(=O)N(Cc2cn(CC3CCCCC3)nn2)CCS(=O)(=O)N1Cc1ccc(-c2ccc(F)nc2)cc1 (configuration not stated)	none (no result: Mot1-301 SUMO, Yeast superoxide)
CCN(CC)C(=O)CSc1nnc(-c2ccccc2)o1	none | CR mimetic CP inactive | DHE fluor count inactive
Nc1cc2c3c(cccc3c1)C(=O)N(CCN1CCCC1)C2=O	Yeast superoxide 48 | CR mimetic CP inactive | DHE fluor count inactive
Fc1ccc(Nc2nc(NCc3ccccc3)nc3ccsc23)cc1	none (no result: Mot1-301 SUMO, Yeast superoxide)
COc1ccc(C(=O)N[C@H](C(=O)Nc2ccc(S(=O)(=O)N3CCOCC3)cc2)C(C)C)cc1	Mot1-301 SUMO 339
Oc1ccc(N=Nc2cccc(C(F)(F)F)c2)cc1C=Nc1ccc(N2CCOCC2)cc1	Cardio protect 76
